Cardiac RTF inh = cardiac RTF calcium sensitivity inhibitors, primary screen, biochemical, IANBD-TnC fluorescence, EC70 calcium. hit rate 0.12% among 340,000. inhibition, % at 7.15 µM. IANBD-labeled cardiac RTF, Ca2+ fluorescence. Troponin I, cardiac muscle (Homo sapiens) + Troponin T, cardiac muscle (Homo sapiens) + …. AID 493244, 2011;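 active means inhibition above the mean inhibition of all tested compounds plus 3 SD, cut at about 17% in these data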;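 further: assay run at fixed EC70 calcium of 1.6 mM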
LANA DNA inh = inhibitors of KSHV C-LANA binding to DNA, primary screen, biochemical, fluorescence polarization, FAM-LBS DNA, MBP-C-LANA, single point. inhibition, % at 9 µM. hit rate 0.078% among 340,000. Kaposi's sarcoma herpesvirus LANA C-terminal domain (residues 932-1162) DNA binding. AID 504423, 2011;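 active means highest replicate inhibition at or above 60% at 9 µM, even if other replicates fall short; inactive means all replicates below 60% inhibition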;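 further: 0% = neutral control wells and 100% = 4 µM acridine orange control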
cardiac RTF act = cardiac RTF calcium sensitivity activators, primary screen, biochemical, IANBD-TnC fluorescence, EC20 calcium. activation, % at 7.2 µM. IANBD-labeled TnC RTF fluorescence at EC20 calcium; 0% EC20 calcium, 100% full calcium. hit rate 0.24% among 340,000;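 active means activation above the mean over all tested compounds plus 3 SD, cut at about 30% in these data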;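 further: rise in fluorescence read as greater calcium sensitivity of cardiac thin filaments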
Keap1 Nrf2 FP = Keap1-Nrf2 protein-protein interaction inhibitors, primary screen, biochemical, fluorescence polarization, single point. hit rate 0.15% among 340,000. Kelch-like ECH-associated protein 1 (Homo sapiens), Q14145. Keap1 Kelch-Nrf2 peptide fluorescence polarization, 1536-well. inhibition, % at 9.4 µM; in the data active means inhibition above about 12%; inconclusive means no clear call, values can overlap the other calls; inactive means below about 7.3%;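 further: human Keap1 Kelch domain with fluorescein labeled Nrf2 9mer peptide probe; 0% = neutral control wells and 100% = peptide positive control; higher means more block of Keap1 binding to Nrf2 peptide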
LANA-H2A inh = blockers of LANA interaction with H2A/H2B – biochemical, FP readout, HTS, primary screen; Protein LANA1 (Human herpesvirus 8 type P (isolate GK18)), Q9QR71; inhibition, % (concentration not given with the values); cell-free LANA-H2A/H2B peptide, fluorescence polarization; hit rate 0.6% among 320,000; in the data active means inhibition mostly above about 10%, no sharp cut-off; inactive means mostly below about 6.7%
Target sequence (Q9QR71 whole entry, looked up): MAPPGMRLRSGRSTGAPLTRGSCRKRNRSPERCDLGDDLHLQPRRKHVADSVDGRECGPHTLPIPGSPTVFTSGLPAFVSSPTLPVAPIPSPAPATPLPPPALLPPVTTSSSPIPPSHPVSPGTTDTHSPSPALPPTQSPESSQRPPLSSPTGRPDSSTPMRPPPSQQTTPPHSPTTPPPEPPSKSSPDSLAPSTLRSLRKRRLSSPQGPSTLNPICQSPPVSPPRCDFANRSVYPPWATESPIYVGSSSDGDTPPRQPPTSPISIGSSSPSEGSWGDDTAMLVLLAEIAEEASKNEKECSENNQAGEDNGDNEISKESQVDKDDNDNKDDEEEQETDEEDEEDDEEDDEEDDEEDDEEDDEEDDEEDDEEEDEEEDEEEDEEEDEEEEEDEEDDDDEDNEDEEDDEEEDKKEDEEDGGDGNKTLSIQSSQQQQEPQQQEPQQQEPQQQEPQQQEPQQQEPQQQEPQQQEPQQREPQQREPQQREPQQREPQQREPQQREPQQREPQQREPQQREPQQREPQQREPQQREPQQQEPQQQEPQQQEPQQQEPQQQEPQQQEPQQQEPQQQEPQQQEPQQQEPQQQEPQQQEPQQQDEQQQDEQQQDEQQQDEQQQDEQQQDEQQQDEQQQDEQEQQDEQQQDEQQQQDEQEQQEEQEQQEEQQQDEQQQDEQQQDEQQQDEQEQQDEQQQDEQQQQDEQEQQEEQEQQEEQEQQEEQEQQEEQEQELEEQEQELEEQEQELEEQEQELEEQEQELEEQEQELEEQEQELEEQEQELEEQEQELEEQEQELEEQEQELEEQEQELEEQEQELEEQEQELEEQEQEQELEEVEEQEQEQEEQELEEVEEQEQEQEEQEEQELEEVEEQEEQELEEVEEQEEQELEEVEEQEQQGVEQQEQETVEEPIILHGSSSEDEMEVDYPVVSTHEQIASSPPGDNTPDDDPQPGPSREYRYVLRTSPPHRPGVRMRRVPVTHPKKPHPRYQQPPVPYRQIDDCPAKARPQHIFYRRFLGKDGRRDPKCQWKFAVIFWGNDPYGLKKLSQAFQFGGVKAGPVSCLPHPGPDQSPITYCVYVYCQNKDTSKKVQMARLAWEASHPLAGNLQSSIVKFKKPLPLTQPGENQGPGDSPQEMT
* marks the source's active call; other numbers are inactive results; i = inactive; ? = inconclusive; · = no result shown; + = active, no number. Hits are enriched below; roughly 0.98% of the tested compounds scored in any of these assays.

SMILES	Cardiac RTF inh	LANA DNA inh	cardiac RTF act	Keap1 Nrf2 FP	LANA-H2A inh
CC(C)/C=C1\CC/C(=C\c2ccc(N(C)C)cc2)C1=O	-37.9	7.2	64.1*	1.0	·
CCNc1cccc2c1C(=O)N(C)C2=O	-67.4	0.3	45.6*	-0.8	-3.6
O=C(O)CCc1ccc(-c2ccc(F)cc2)n1CC1CCCO1 (stereo not given)	-2.6	2.1	-0.2	-2.9	37.5*
Cc1ccc(-c2cc(-c3ccccc3)nc(N(C)N)n2)cc1	-2.1	-0.9	-3.9	2.0	-5.1
Cc1cc(=O)oc2cc(OC(C)C(=O)NCC3CCCO3)ccc12 (stereo not given)	-13.1	-0.5	1.6	0.1	20.7*
CCC(C)[C@H](NC(=O)NCCC1=CCCCC1)C(=O)O (stereo not given in full)	0.1	2.9	3.9	0.9	35.2*
Cc1cc(C(=O)NCC2CCCO2)n(-c2ccccc2)n1 (stereo not given)	-8.3	-3.3	8.6	-5.7	-0.9
CCOC(=O)C1(Cc2ccccc2)CCN(Cc2cnc(N3CCOCC3)s2)CC1	-2.7	2.7	0.0	3.9	52.6*
CCn1cc(S(=O)(=O)NCCc2ccccc2OC)cn1	3.0	2.3	-2.9	-2.6	0.4
COc1ccccc1NS(=O)(=O)c1cc(NC(=O)c2sccc2C)ccc1N1CCOCC1	15.9	0.4	-6.1	-0.5	3.1
Cc1ccc(C(=O)COC(=O)C2CCC2)cc1	-5.3	-1.3	62.9*	1.2	3.0
COc1ccc(C)cc1NC(=O)COC(=O)c1c(C)nn(-c2ccccc2)c1C	-0.1	-0.9	-0.6	-2.5	1.2
COc1cc(/C=C/C(=O)N2CCCC2)cc(OC)c1OC	-17.8	0.4	4.5	-2.6	9.1*
NC(=O)c1ccc(N=Nc2c(O)c3ccccc3[nH]c2=O)cc1	·	·	·	·	0.5
COc1ccc(CNC(=O)COC(=O)C(CCSC)NC(=O)c2ccco2)cc1OC (stereo not given)	-7.3	-1.1	-3.6	-5.5	117.5*
Cc1ccc(C(=O)OCC(=O)c2c[nH]c3ccccc23)cc1NC(=O)c1ccco1	-9.9	3.7	1.7	-6.8	+
COc1cccc(CNC(=O)CC(NC(=O)c2ccccc2)c2ccccc2)c1 (stereo not given)	-8.2	-0.7	3.4	-0.2	32.0*
CCN(CC)S(=O)(=O)c1ccc(C(=O)N2CCN=C2SCc2cccnc2)cc1	-4.0	-0.9	6.5	-2.9	25.6*
CC1CC(C)CN(c2nc3c(c(=O)n(C)c(=O)n3C)n2CCSc2ncccn2)C1 (stereo not given)	0.1	1.3	-1.3	1.2	21.9*
CC(Oc1ccc2c3c(c(=O)oc2c1)CCCC3)C(=O)NCCN1CCOCC1 (stereo not given)	-5.7	0.6	-6.2	-4.1	11.4*
O=CNc1ccc2c3c(cccc13)-c1ccccc1-2	0.3	2.9	0.6	-5.1	·
O=C(NCCCCc1ccccc1)C1CCCC1	1.5	101.0*	-3.8	-3.1	-0.2
CCn1c(CN2CCOCC2)nnc1SCC(=O)Nc1ccccc1C	-2.4	-0.7	7.9	-3.8	127.1*
CN(C)NC(=S)Nc1ccc(Cl)cc1	-0.2	0.0	1.6	-3.2	1.9
Cc1cccc(Nc2nnc(SCC(=O)c3c(N)n(C4CC4)c(=O)[nH]c3=O)s2)c1	5.7	1.4	-1.4	3.0	-9.2
SMILES	Cardiac RTF inh	LANA DNA inh	cardiac RTF act	Keap1 Nrf2 FP	LANA-H2A inh
CC1=CC(=O)c2c(O)ccc(O)c2C1=O	·	·	·	·	16.9*
CC1(C)NC(C(=O)O)Cc2c1[nH]c1ccccc21 (stereo not given)	2.3	0.4	-1.2	-0.8	7.0*
CC(C)[C@H](N)c1cn([C@@H](CC(N)=O)C(=O)N2CCNCC2)nn1	-14.2	0.0	-0.3	-0.6	-4.0
Cc1c(N(C)C)c(=O)n(-c2ccccc2)n1C	-13.5	-0.7	1.5	-1.1	42.3*
Cc1ccc2oc(=O)c3cnn(CC(=O)NCCN(C)C)c3c2c1	0.9	-0.5	-5.7	-2.2	2.2
Cc1cc(NC(=O)CSc2nnc(-c3ccco3)n2Cc2ccccc2)no1	7.0	0.6	7.2	-2.3	-4.8
O=C(CC(c1cccs1)S(=O)(=O)c1ccccc1)c1ccc(F)cc1 (stereo not given)	-2.4	1.4	3.2	-6.0	-6.3
Cn1nc([N+](=O)[O-])nc1Oc1ccccc1C(=O)N1CCOCC1	-3.9	1.1	-1.6	-2.0	+
COCCN(CC(=O)NCc1ccc2c(c1)OCO2)C(=O)CCC(=O)Nc1nccs1	-19.5	1.6	-2.5	5.1	2.6
CCCCn1ccnc1C(=O)c1ccc(S(=O)(=O)N(CCOC)CCOC)cc1	3.4	-2.0	-5.7	-4.0	-1.7
CCOC(=O)C1=C(CSc2nc(-c3ccccc3)ccc2C#N)OC(N)=C(C#N)C1c1ccccc1 (stereo not given)	-10.8	4.6	-0.3	-4.9	198.1*
Cc1ccc(-c2nnc(Nc3ccc(OCC(N)=O)cc3)c3ccccc23)cc1S(N)(=O)=O	1.6	-2.1	-2.2	0.3	-6.2
CCCCCC(=O)Nc1cc(S(=O)(=O)O)cc2cc(S(=O)(=O)O)cc(O)c12	67.3*	113.8*	-49.4	-0.2	·
COc1ccc(OC)c(/C=C/c2nc3ccccc3[nH]c2=O)c1	-103.2	6.5	71.8*	1.6	4.4
O=C(NC(Cc1ccccc1)C(=O)Oc1ccc2c(C(F)(F)F)cc(=O)oc2c1)OCc1ccccc1 (stereo not given)	-9.8	14.7	0.0	4.9	175.1*
CCC1=NN(C(=O)CCc2ccccc2O)C(O)(C(F)(F)F)C1 (stereo not given)	-10.5	0.2	9.0	-1.5	-3.3
Cc1cc(C(=O)COc2cccc3cccnc23)c(C)n1C	-133.7	38.3	52.5*	24.5*	14.5
O=C(O)CCNC(=O)CCCn1nnc2ccccc2c1=O	2.4	0.4	0.3	2.8	92.3*

Screens as filed in PubChem.
